For 1 molecule, outcome results are on record in PubChem BioAssay AID2284139 (EPA ToxCast).

Each structure is given as a SMILES string. Activity calls are given as the source filed them. The calls were made as follows: active = hit-call score of the fitted dose curve at least 0.9, where 1 is the maximum; inactive = score below 0.9.

Chain of human ZAP70 Tyrosine Kinase, ZAP70 (gene 7535) (P43403 whole entry, looked up): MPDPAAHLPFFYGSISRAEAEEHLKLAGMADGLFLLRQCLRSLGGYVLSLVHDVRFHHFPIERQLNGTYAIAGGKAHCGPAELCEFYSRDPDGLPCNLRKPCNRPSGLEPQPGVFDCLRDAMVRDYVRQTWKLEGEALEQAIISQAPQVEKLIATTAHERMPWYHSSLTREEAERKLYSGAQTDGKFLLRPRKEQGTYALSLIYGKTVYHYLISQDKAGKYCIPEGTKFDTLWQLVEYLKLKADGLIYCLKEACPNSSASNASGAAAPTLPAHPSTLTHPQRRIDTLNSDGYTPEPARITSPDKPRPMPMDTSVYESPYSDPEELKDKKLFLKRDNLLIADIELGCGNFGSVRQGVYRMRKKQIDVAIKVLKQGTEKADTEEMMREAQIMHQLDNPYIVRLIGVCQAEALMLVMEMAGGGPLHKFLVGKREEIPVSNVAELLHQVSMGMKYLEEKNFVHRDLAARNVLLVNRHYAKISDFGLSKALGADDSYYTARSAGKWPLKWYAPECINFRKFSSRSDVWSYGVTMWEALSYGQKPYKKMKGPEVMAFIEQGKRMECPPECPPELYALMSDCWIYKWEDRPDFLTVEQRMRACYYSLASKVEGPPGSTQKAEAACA

The target of this experiment is human ZAP70 Tyrosine Kinase, ZAP70 (gene 7535) (UniProt P43403). The experiment in a line: ERF_FR_ENZ_hZAP70: Eurofins (ERF) Enzymatic Radiometric [Km ATP] KinaseProfiler LeadHunter Assay for human ZAP70 Tyrosine Kinase. The protocol:
ERF_FR_ENZ_hZAP70 is a biochemical, single-readout assay that uses extracted gene-proteins in a cell-free assay. Measurements were taken 0.25 hour after chemical dosing in a 96-well plate. See ZAP70 Human TK Kinase Enzymatic HTRF Assay [Km ATP], Cerep.ERF_FR_ENZ_hZAP70 is an assay component calculated from the ERF_FR_ENZ_hZAP70 assay. It is designed to measure enzyme activity using a type of enzyme reporter as detected by fluorescence intensity with HTRF technology.Data from the assay component ERF_FR_ENZ_hZAP70 was analyzed at the assay endpoint, ERF_FR_ENZ_hZAP70, in the positive analysis fitting direction relative to DMSO as the negative control and baseline of activity. Using a type of enzyme reporter, loss-of-signal activity can be used to understand changes in enzymatic activity as they relate to gene ZAP70. To generalize the intended target to other relatable targets, this assay endpoint is annotated to the kinase intended target family, where the subfamily is protein tyrosine kinase.
ZAP-70 (h) is incubated with 50 mM Tris pH 7.5, 0.1 mM EGTA, 0.1 mM Na3VO4, 0.1% […], 0.1 mg/mL poly(Glu, Tyr) 4:1, 10 mM MnCl2, 10 mM MgAcetate and [gamma-33P]-ATP (specific activity and concentration as required). The reaction is initiated by the addition of the Mg/ATP mix. […]
Take `O=C(/C=C/c1ccc(O)cc1)CC(=O)/C=C/c1ccc(O)cc1`: the molecule was classed as inactive.
